Drawing on PubChem BioAssay (NCI), this text covers growth for 40 molecules.

Compounds without any hit were thinned out: in the full panel of roughly 83,000, 20% have a hit.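 In brief: 96-well plates, 48 h treatment, single concentration, percent growth endpoint.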 Active and inactive are the calls of the source.

This test relates to HCT-116 colon. The test can be described thus: NCI-60 one-dose screen, 48 h (100 = growth as untreated, 0 = no growth, -100 = all killed). To be noted: 10 µM unless noted. How it is done:
Growth inhibition of the HCT-116 human tumor cell line is measured as a screen for anti-cancer activity. Cells are grown in 96 well plates and exposed to the test compound for 48 hours. Compounds are tested at a single concentration, which is 10^-5 M for most compounds. The reported endpoint is percent growth (GI% or GIPRCNT), where numbers from 0 - 100% represent growth inhibition, and numbers from -100% - 0 represent cell death. For example, a value of 40 represents 60% growth inhibition. A value of 0 means no net growth occurred over the course of the experiment. A value of -40 indicates 40% of cells at the beginning of the experiment died by the end of the experiment. A value of -100 means all cells are dead at the end of the experiment.
NCI-60 Human Tumor Cell Lines Screen was performed using the standard one-dose NCI protocol, which is described in more detail at https://dtp.cancer.gov/discovery_development/nci-60/default.htm.
Compounds with GIPRCNT values below 10 were considered active. Activity score was based on GIPRCNT using the following formula: […]
Score is 0 for GIPRCNT values of 100 or above, 50 for GIPRCNT values of 0, and 100 for GIPRCNT values of -100.
Take `CSc1nc2c(c(=O)[nH]1)C(c1ccc(Cl)cc1)C1=C(N2)/C(=C/c2ccc(Cl)cc2)CNC1` (stereo not given): the growth is -69.5% (active).

With `Cc1cc(=O)n2n1-c1ccc(Cl)cc1NC(=O)C2`, the growth was 107% (inactive).

Regarding `O=C(Nc1nc(-c2ccc(Cl)cc2)cs1)c1cc(O)c(O)c(O)c1`, the growth is 17.7% (inactive).

With `COc1ccc(-c2cn(-c3ccccc3)c(-c3ccccc3)n2)cc1OC`, the growth is 20.3% (inactive).

Regarding `Fc1ccc(-c2nc(Nc3ccc(-c4nc5ccccc5[nH]4)cc3)nc(N3CCOCC3)n2)cc1`, the growth is -85.5% (active).

As for `Cn1c(=O)c2nc(SCc3ccccc3)n(C)c2n(C)c1=O`, the growth was 98.9% (inactive).

Turning to `CCOc1cc(C(C)(C)C)ccc1C1=N[C@H](c2ccc(Cl)cc2)[C@H](c2ccc(Cl)cc2)N1C(=O)N1CCN(CC#Cc2cccc3c2CN([C@@H]2CCC(=O)NC2=O)C3=O)CC1`, the growth was 17.8% (inactive).

As to `COc1ccc2nccc(/C=C/c3ccnc4ccc(OC)cc34)c2c1`, the growth was 102% (inactive).

Turning to `Cc1nn(-c2ccc(Cl)cc2)c2nc3c(nc12)C(=O)C(=O)c1ccccc1-3`, the growth is 80.2% (inactive).

For the molecule `CC(C)C/C(=N\NC(=O)c1ccncc1)c1cc(Cl)ccc1O`, the growth was 0.442% (active).

On to `CC(C)c1nc(N(C)S(C)(=O)=O)nc(-c2ccc(F)cc2)c1/C=C/[C@@H](O)C[C@@H](O)CC(=O)O`, for which the growth is 98.2% (inactive).

`CCC(C)(C)C(=O)O[C@H]1C[C@@H](C)C=C2C=C[C@H](C)[C@H](CC[C@@H]3C[C@@H](O)CC(=O)O3)[C@H]21`: the growth was 20.4% (inactive).

Consider `N#Cc1c(N2CCOCC2)nc2sc3cc(Cl)ccc3n2c1=N`, for which the growth is 103% (inactive).

Consider `CCC(=O)Nc1ccccc1C#C/C=C\C#Cc1ccccc1C(F)(F)F`, for which the growth is 41% (inactive).

Turning to `NC(=O)N/N=C/c1ccc(Br)o1`, the growth is 105% (inactive).

Consider `N#CCCN(CCO)c1ccccc1`, for which the growth is 100% (inactive).

As to `Nc1nc(N)c([N+](=O)[O-])c(=O)[nH]1`, the growth is 110% (inactive).

Regarding `COc1cc(OC)c2sc(-c3ccc(-n4cncc4-c4ccc(N)cc4)cc3)nc2c1`, the growth was 70.2% (inactive).

Regarding `O=C1/C(=C/c2ccc([N+](=O)[O-])o2)Oc2ccc(Cl)cc21`, the growth is -26.6% (active).

`COc1cc(/C=C2\COc3ccc(O)cc3C2=O)cc(OC)c1`: the growth is 0.249% (active).

On to `CCCCCCCCCCCCCCCCCC1=NC(C)(C)CN1CCO`, for which the growth was -67% (active).

Turning to `Cn1cc(-c2csc(-c3c[nH]c4ncccc34)n2)c2cc(F)cnc21`, the growth is 59.8% (inactive).

On to `Cn1cc(-c2csc(-c3cn(C)c4ncccc34)n2)c2cccnc21`, for which the growth is 95% (inactive).

Turning to `N#Cc1c2ccccc2c2n1-c1ccccc1OC(c1ccccc1)C2=O` (stereo not given), the growth is 11.3% (inactive).

For the molecule `COC(=O)CCC1=C(CC(=O)OC)C(C)=N/C1=C\c1[nH]c(-c2ccc[nH]2)cc1OC`, the growth is 9.33% (active).

In the case of `Cc1c(NCc2nnc3n(Cc4ccccc4)c(=O)c4c5c(sc4n23)CCCC5)c(=O)n(-c2ccccc2)n1C`, the growth is 88.1% (inactive).

Take `Cn1cnc([N+](=O)[O-])c1S(=O)(=O)Oc1ccc(Cl)cc1`: the growth is -32.1% (active).

With `CCc1ccc(CCN2C(=O)c3ccccc3C2=O)nc1`, the growth is 109% (inactive).

Take `Nc1ccc(C2=NN(c3ccccc3)C(c3ccc(Cl)cc3)C2)cc1` (stereo not given): the growth is -57.3% (active).

Consider `Cn1c(=O)c2c(nc(Br)n2CCC(=O)Nc2ccc(F)cc2)n(C)c1=O`, for which the growth is 85.5% (inactive).

Turning to `Cc1nn(-c2ccccc2)c2nc3c(nc12)C(=O)CCC3`, the growth is 91.6% (inactive).

Turning to `Cc1c(C(N)=O)sc2ncn(CC(=O)Nc3ccc(Cl)cc3)c(=O)c12`, the growth is 105% (inactive).

Consider `COc1ccc2[nH]cc(/C=C3/C(=O)Nc4ccc(F)cc43)c2c1`, for which the growth was 86% (inactive).

Take `CCOC(=O)C1=C(C)N2C(=NC3=C(CCC/C3=C\c3ccc(Cl)cc3)C2c2ccc(Cl)cc2)S1` (stereo not given): the growth was -100% (active).

As to `Oc1[nH]c2ccccc2c1/C=c1/ccc2c(c1)N=C(c1cc(F)cc(F)c1)N=2`, the growth is 28.7% (inactive).

For `Nc1ccc(S(=O)(=O)Nc2ncccn2)cc1`, the growth was 113% (inactive).

`COc1ccc(-c2c(-c3cc(OC)c(OC)c(OC)c3)noc2N)cc1`: the growth was 8.77% (active).

As to `C/C(=N\N1CC(=O)NC1=O)c1ccc([N+](=O)[O-])o1`, the growth was 106% (inactive).

As for `O=C1N(C2CCCCC2)C(=O)N1C1CCCCC1`, the growth is 44.2% (inactive).

For `O=C1CC(C(F)(F)F)=NN1C(=O)c1nn(-c2ccc(Cl)cc2)cc1O`, the growth is 74.1% (inactive).
